The text below walks through data of PubChem BioAssay AID1850 (Southern Research Specialized Biocontainment Screening …, 2009).

Out of some 310,000 compounds screened, about 1,000 (0.32%) were called active. Only a sample is shown. Entries with a potency or affinity are not part of this list. Values without a mark were called inactive. The rule behind the calls is not given here.

This experiment is described as follows: Inhibition of PhoP regulon, Salmonella typhi GFP reporter cells, confirmation, 4 h (AID 1850).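 Note: 0% = induced wells with vehicle and 100% = uninduced wells.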 To be noted: Salmonella Typhi PhoP-promoter GFP reporter, fluorescence, at 50 µM, hits give high values.
As for `O=C(CCC1CCCN(C(=O)c2cccc(F)c2)C1)N1CCN(c2ccccn2)CC1` (stereo not given), the inhibition was -7.6%.
Then `O=C(CCNS(=O)(=O)c1ccccc1)OCC(=O)c1ccc(Br)cc1`, with -3.69%; and `COc1ccc(C2N(c3ccccc3)CCN2c2ccccc2)cc1O`, with -8.63%.
As to `COc1ccccc1Cn1c(CCCO)nc2ccccc21`, the inhibition was 1.55%.
With `Oc1ccc(Cl)cc1CNn1cnnc1`, the inhibition was 9.93%.
Then `Oc1ccc(Cl)cc1CNCc1ccc(Cl)cc1`, with 12.4%; and `CCOc1ccc(S(=O)(=O)NC(C)C(=O)NCc2ccccn2)cc1` (stereo not given), with -3.4%.
On to `OC(CN1CC=C(/C=C/c2ccc(Br)cc2)CC1)c1ccccc1` (stereo not given), for which the inhibition is -9.93%.
Then `COc1ccc(/C=C/C2=CCN(C)CC2)cc1`, with 17.2%; and `CCOc1ccc(S(=O)(=O)N2CCN(C(=O)c3ccncc3)CC2)cc1`, with -2.75%; and `CC1CN(C(=O)CCC(=O)NCc2ccccc2)c2ccccc2S1` (stereo not given), with 6.38%.
Under `OC(CNCC1CCCO1)Cn1c2ccccc2c2ccccc21` (stereo not given) stands 14.3%.
Under `OC(CNCC1CCCO1)Cn1c2ccc(Br)cc2c2cc(Br)ccc21` (stereo not given) stands -0.49%; under `NC(=O)Cn1c(=O)n(CC(=O)N2CCCCC2)c(=O)c2sccc21`, 2.84%.
Take `COc1ccc(CNCCc2c(C)[nH]c3ccc(OC(F)(F)F)cc23)c(OC)c1`: the inhibition was -3.23%.
Take `Cc1[nH]c2ccc(OC(F)(F)F)cc2c1CCNCc1cccc([N+](=O)[O-])c1`: the inhibition was 6.4%.
Then `COc1ccc2[nH]c(C)c(CCNC(=S)Nc3ccccc3OC)c2c1`, with -5.5%; and `COc1ccc2[nH]c(C)c(CCNCc3cc(OC)c(OC)c(OC)c3)c2c1`, with 7.48%.
Take `O=C(CN1CCC(C(O)(c2ccccc2)c2ccccc2)CC1)Nc1cc(Cl)ccc1Cl`: the inhibition is -20%.
For `COc1ccccc1C(=O)NC(=O)Nc1nc(-c2ccccc2)cc(C(F)(F)F)n1`, the inhibition was 2.17%.
Take `COc1cc(/C=C/C(=O)O)ccc1O`: the inhibition was 10.8%.
Under `C/C=C/c1ccc(O)c(OC)c1` stands 1.57%; under `C/C(=N\Nc1nc(C)cc(-c2ccccc2)n1)c1ccc(O)cc1`, -2.43%.
Then `Cc1cccc(C)c1NC(=O)CN(C)C(=O)c1ccc2nc[nH]c2c1`, with 1.29%; and `Cc1ccc(C(=O)NCC(C)NC(=O)c2ccc(C)c([N+](=O)[O-])c2)cc1[N+](=O)[O-]` (stereo not given), with -3.75%; and `CCOC(=O)c1ccc(-c2ccc(C3Nc4ccccc4C(=O)N3O)o2)cc1` (stereo not given), with -7.99%.
Consider `O=C1c2ccccc2NC(c2ccc(-c3cccc([N+](=O)[O-])c3)o2)N1O` (stereo not given), for which the inhibition was -4.04%.
Under `CCN1CCN(c2ccc(S(=O)(=O)N3CCCCC3)cc2NC(=O)c2ccccc2)CC1` stands -7.27%; under `CSC(=NS(=O)(=O)c1ccc(C)cc1)SC`, 2.62%.
Consider `CCC(C)(C)NC(=O)CN(CC1CCCO1)C(=O)CCC(=O)Nc1nccs1` (stereo not given), for which the inhibition is 1.73%.
As to `CCOC(=O)C1CCN(c2cc3c(cc2NC(=O)c2ccccc2F)n(C)c(=O)n3C)CC1`, the inhibition was -6.44%.
As to `CC1CCc2cc(F)cc3c(O)c(C(=O)NCCN(C)C)c(=O)n1c23` (stereo not given), the inhibition is -11.2%.
Turning to `CCN(CC)CCCNC(=O)c1c(O)c2cc(F)cc3c2n(c1=O)C(C)CC3` (stereo not given), the inhibition is -12.5%.
Consider `CCOC(=O)c1cn(CC2CC2)c2cc(F)c(F)cc2c1=O`, for which the inhibition was -1.36%.
Under `O=C(O)c1cn(-c2ccc(F)c(F)c2)c2c(F)c(F)c(F)c(F)c2c1=O` stands -8.9%; under `C[n+]1ccccc1/C=C/c1ccc(F)c(F)c1`, -2.41%.
`N#Cc1ccccc1OCC(O)CS(=O)(=O)c1ccccc1` (stereo not given): the inhibition is 8.05%.
Then `Cc1ccc(NNC(=O)c2cc(C(C)(C)C)nn2Cc2ccccc2)cc1`, with 1.12%; and `Cc1cc(C)cc(NS(=O)(=O)c2csc(C(N)=O)c2)c1`, with -4.13%; and `N#Cc1c(C(F)(F)F)cc(Cc2ccccc2)nc1SCC(=O)NCC(=O)O`, with -9.26%.
Then `Cc1ccc2oc(=O)c3cc(C(=O)NCCCN4CCc5ccccc5C4)sc3c2c1`, with -1.04%.
As for `Cc1c(OCC(=O)N[C@@H](Cc2c[nH]c3ccccc23)C(=O)O)ccc2c1oc(=O)c1ccccc12`, the inhibition is 4.69%.
Then `CCOC(=O)C1CCCN(C(=O)c2ccc3nc(-c4ccccc4)c(-c4ccccc4)nc3c2)C1` (stereo not given), with 5.36%; and `CCCc1nc2sc(C(=O)OCC)c(N)c2c2c1COC(C)(C)C2`, with 0.3%.
As to `O=C(CSc1nccc(=O)[nH]1)Nc1ccc(Br)c(Cl)c1`, the inhibition is 4.82%.
Turning to `CCN(CC)C(=O)CSc1nc(COc2ccccc2)nc2ccccc12`, the inhibition was -0.33%.
Then `CC[C@@H](C)[C@H](CN[C@H](CNC)[C@@H](C)O)NCCc1ccc(OC)cc1`, with 4.36%; and `CC[C@H](C)[C@@H](CNC)NC[C@@H](Cc1ccc(O)cc1)NCC(C)(C)C`, with 4.52%; and `O=C(O)CCCC(=O)NCCCCc1ccccc1`, with -10.7%.
Under `COc1cc2ccc3c(CCN(C)C)cc(OC)c(OC)c3c2cc1OC` stands 13.6%; under `CCCCCSc1cc(OC)c(CCN(C)C)cc1OC`, 11.2%.
Under `CNCCc1ccc(OC)c(OC)c1` stands 10.9%.
Consider `CCCCCSc1cc(OC)c(CCN)cc1OC`, for which the inhibition is 15.9%.
Under `CCCCCCSc1cc(-c2nc3cc(C)ccn3c2NCCCC)ccc1OC` stands 0.7%.
As to `CCCCCSc1cc(O)c(C(CNC)C(C)C)cc1OC` (stereo not given), the inhibition is -3.45%.
Under `Cc1ccccc1S(=O)Cc1ccc(C(=O)NC2CCN(Cc3ccccc3)CC2)o1` (stereo not given) stands -1.02%; under `COCC1CCN(C(=O)C2CCC(=O)N(CCc3cccc(F)c3)C2)CC1` (stereo not given), -0.82%; under `COc1cc(/C=N/N2CCN(c3ccc(Cl)cc3)CC2)cc(OC)c1OC(C)=O`, -1.44%.
Consider `CC(=O)N1CCN(c2ccc(NC(=O)c3cccc(Cl)c3)cc2)CC1`, for which the inhibition was 13.2%.
Then `O=C(CCS(=O)(=O)c1ccc(Cl)cc1)Nc1nc(-c2ccncc2)cs1`, with -19.9%.
